Screening data (PubChem)
Rows were chosen to be rich in hits. Some 3.3% of all compounds tested hit in one or more screens of this group.
Sm TGR inh – qHTS Assay for the Inhibitors of Schistosoma Mansoni Peroxiredoxins; AID 485364, 2010; Potency, µM (highest dose often 114 µM), usual class: inhibitors; Schistosoma mansoni thioredoxin glutathione reductase (TGR), Q962Y6; actives 3% (n = 360,000); purified TGR, DTNB reduction, TNB absorbance 405 nm; note: nearly all actives have a fitted effect of over 60% in size
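TGR 20 nM + NADPH 100 uM (dispensed conc.), cpd preinc 15 min RT; start with NADPH (500 uM addition) then DTNB (15 mM addition). Kinetic TNB absorbance, 405 nm filter. Four-parameter Hill fit across titration.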
Tb PYK inh – qHTS of Trypanosoma Brucei Inhibitors. pyruvate kinase (Trypanosoma brucei), Q57TT1. TbPYK enzyme, Kinase-Glo Plus ATP luminescence, 45 min. Potency, µM (highest dose often 76.8 µM), most hits filed as inhibitors. actives 0.12% (n = 410,000). AID 624173, 2012; note: nearly all actives have a fitted effect of over 50% in size
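TbPYK + substrate in 50 mM TEA pH 7.2, 100 mM KCl, 10 mM MgCl2, 0.05% BSA, 0.01% Tween-20; cpd pinned; ADP 130 uM final; 45 min RT; Kinase-Glo Plus 10 min; luminescence endpoint.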
RE007 growth inh – qHTS Assay for Inhibitors of the HIV-1 protein Vpr; S. pombe RE007 Vpr strain, BacTiter-Glo ATP luminescence, 24 h; Potency, µM (top dose mostly 92.2 µM), usual class: inhibitors; actives 0.21% (n = 360,000); AID 651644, 2012; active = well fitted falling curve with a large enough effect; inconclusive = small, poorly fitted or top-dose-only effect; inactive = no such curve, though single readings can be large or run the other way; note: nearly all actives have a fitted effect of over 50% in size
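Fission yeast RE007 carrying one integrated HIV-1 vpr copy, seeded at OD 0.01 in PMG+AL medium with 23 nL pinned compound. Grown 24 h at 30 degrees; viability read by BacTiter-Glo luminescence after 5 min.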
LmPK inh – qHTS Assay for Inhibitors of Leishmania Mexicana Pyruvate Kinase (LmPK); purified LmPK, Kinase-Glo ATP luminescence, 1 h; Potency, µM (doses to about 57.5 µM), actives largely listed as inhibitors; actives 0.37% (n = 290,000); Q27686
Target sequence (Q27686 whole entry, looked up): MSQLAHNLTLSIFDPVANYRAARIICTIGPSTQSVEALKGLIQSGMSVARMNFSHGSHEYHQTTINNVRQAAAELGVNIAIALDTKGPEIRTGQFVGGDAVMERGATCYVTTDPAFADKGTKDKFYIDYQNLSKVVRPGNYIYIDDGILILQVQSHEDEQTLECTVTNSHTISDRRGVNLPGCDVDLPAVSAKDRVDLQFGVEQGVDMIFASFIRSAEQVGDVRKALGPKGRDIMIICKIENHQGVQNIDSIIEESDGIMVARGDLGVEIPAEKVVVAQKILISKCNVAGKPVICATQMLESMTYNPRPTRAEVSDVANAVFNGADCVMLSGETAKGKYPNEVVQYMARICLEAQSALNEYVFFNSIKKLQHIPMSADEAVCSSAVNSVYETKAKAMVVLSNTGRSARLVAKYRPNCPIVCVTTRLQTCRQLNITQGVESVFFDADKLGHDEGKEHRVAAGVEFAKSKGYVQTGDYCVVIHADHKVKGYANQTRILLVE
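qHTS format; LmPK 0.1 nM; substrates PEP 0.5 mM and ADP 0.1 mM. One-hour room-temperature incubation, then coupled luciferase luminescence; 0.5 nM enzyme wells mark activation.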
FBPA Giardia inh – qHTS Assay for Inhibitors of Fructose-1,6-bisphosphate Aldolase from Giardia Lamblia. purified Giardia FBPA. AID 2451, 2010. Potency, µM (top dose mostly 59.6 µM), most hits filed as inhibitors. actives 0.71% (n = 290,000); note: nearly all actives have a fitted effect of over 55% in size
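40 nM FBPA preincubated 10 min at RT with compound (up to 57.5 uM final), then substrate plus GAPDH/TPI/NAD/arsenate coupling and diaphorase/resazurin added. Fluorescence read after 20 min at RT, 525/598 nm.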
Each line names hits and unclear results; the compound was inactive in the other large screens. Unless noted, calls come from the whole dose curve; as a rule, active = well fitted curve in the direction sought with a large enough effect; inconclusive = small, poorly fitted or top-dose-only effect, or another doubt; inactive = no such curve, though single readings can be large; an effect the other way counts as inactive or inconclusive.

CN(C)[C@H]1C(=O)C(C(N)=O)=C(O)[C@]2(O)C(=O)C3=C(O)c4c(O)cccc4[C@@](C)(O)[C@H]3C[C@@H]12	FBPA Giardia inh inconclusive (no result: Sm TGR inh, RE007 growth inh, LmPK inh)
CCCN=C1N/C(=C\c2ccco2)C(=O)N1c1ccccc1	Sm TGR inh 40µM
Cc1ccc(S(=O)(=O)Cn2nnnc2C(C(C)C)N2CCc3ccccc3C2)cc1 (stereo unspecified)	Sm TGR inh 28µM
CCCCNc1oc(-c2ccc(OC)cc2)nc1S(=O)(=O)c1ccccc1	Sm TGR inh 32µM
Cc1ccc(/C=C/C(=O)Nc2nn[nH]n2)o1	Sm TGR inh 20µM, Tb PYK inh inconclusive, FBPA Giardia inh inconclusive
Cc1ccc(S(=O)(=O)c2nc(C)oc2NCc2ccccc2)cc1	Sm TGR inh 2µM (no result: Tb PYK inh, RE007 growth inh)
CC(C)Nc1nc(NC(C)C)nc(N(C#N)C(C)C(=O)N(C)C)n1 (stereo unspecified)	Sm TGR inh 40µM (no result: Tb PYK inh, RE007 growth inh)
CC1(C)CC(=O)C2=C(C1)OC(N)=C(C#N)C21CCC2(CC1)OCCO2	Sm TGR inh 22µM, FBPA Giardia inh inconclusive
COc1ccc(Cl)cc1N1C(=O)c2cccnc2C1=O	none
O=C(COC(=O)/C=C/c1ccco1)Nc1ccccc1	Sm TGR inh 56µM
C=C1c2cccc(O)c2C(O)=C2C(=O)[C@]3(O)C(O)=C(C(N)=O)C(=O)[C@@H](N(C)C)[C@@H]3[C@@H](O)[C@H]12	Sm TGR inh 35µM, Tb PYK inh inconclusive, FBPA Giardia inh inconclusive
CC(C)NC(NC(=O)Cc1ccccc1)C(Cl)(Cl)Cl (stereo unspecified)	none
CN(C)[C@@H]1C(=O)C(C(N)=O)=C(O)[C@@]2(O)C(=O)C3=C(O)c4c(O)cccc4[C@@](C)(O)C3[C@H](O)C12 (stereo partly specified)	Sm TGR inh 8.9µM (no result: LmPK inh, FBPA Giardia inh)
CCN(C(=O)Cn1cnc2c(nc3n2CCCCC3)c1=O)c1cccc(Cl)c1	none (no result: FBPA Giardia inh)
CC(=O)NC(c1ccc(C)cc1)c1cc(Cl)c2cccnc2c1O (stereo unspecified)	FBPA Giardia inh inconclusive
C[C@H]1c2cccc(O)c2C(O)=C2C(=O)C3(O)C(O)=C(C(N)=O)C(=O)[C@@H](N(C)C)[C@@H]3[C@@H](O)[C@@H]21 (stereo partly specified)	Sm TGR inh inconclusive (no result: LmPK inh, FBPA Giardia inh)
O=C(/C=C/c1ccco1)Nc1nnc(-c2ccco2)s1	none
CC(C)CN1CCN(C(=O)CCc2nnc(Cc3c[nH]c4ccccc34)o2)[C@@H](C)C1=O	Sm TGR inh 20µM (no result: FBPA Giardia inh)
Cc1ccccc1OCc1cc(=O)n2c(-c3ccccc3)csc2n1	none (no result: RE007 growth inh, LmPK inh, FBPA Giardia inh)
CCOC(=O)c1c(C)n(Cc2ccc3c(c2)OCO3)c2ccc(O)cc12	none (no result: Tb PYK inh)
O=C1CC(N2CCN(c3ccccc3Cl)CC2)C(=O)N1c1ccccc1 (stereo unspecified)	Sm TGR inh 45µM, RE007 growth inh inconclusive
O=C(/C=C/c1ccco1)OCC(=O)c1cccc([N+](=O)[O-])c1	none
CCOC(=O)c1sc(NC(=O)/C=C/c2ccc(F)cc2)nc1C	none (no result: Sm TGR inh)
Cc1ccc(/C=C/C(=O)Nc2cccc3ncccc23)o1	Sm TGR inh 8.9µM, Tb PYK inh inconclusive, FBPA Giardia inh inconclusive
Nc1c(NCCN2CCCCC2)c2ccccc2oc1=O	Sm TGR inh 28µM
Cc1ccc2nsnc2c1S(=O)(=O)Nc1cccc2cccnc12	none (no result: Sm TGR inh, Tb PYK inh, RE007 growth inh, LmPK inh)
NC1=NC(=O)/C(=C/c2cccc(F)c2)S1	none
COc1ccc(C(C[N+](=O)[O-])c2c(-c3ccccc3)cc3ccccn23)c(OC)c1 (stereo unspecified)	Sm TGR inh 56µM, RE007 growth inh inconclusive, FBPA Giardia inh inconclusive
O=[N+]([O-])c1ccc(Nc2ccccn2)c([N+](=O)[O-])c1	none
CCCCn1c(N)c(N2CCOCC2)c(=O)n(CC(=O)NC(C)c2ccccc2)c1=O (stereo unspecified)	none
O=C(CSc1ccc2ccccc2c1)NCCc1ccc(O)c(O)c1	Sm TGR inh 11µM, Tb PYK inh 32µM
S=c1[nH]nc(Cn2c(-c3ccccn3)nc3ccccc32)n1-c1ccc2c(c1)OCCO2	Tb PYK inh 16µM, LmPK inh inconclusive
Cc1cc2ncc(C(=O)Nc3ccsc3C(=O)O)c(C)n2n1	Tb PYK inh inconclusive, LmPK inh 25µM
Cc1c(C)[n+](=O)c2c(n1[O-])CCC2	none
O=C(COC(=O)/C=C/c1ccco1)Nc1ccc(F)cc1Cl	Sm TGR inh 32µM
COC(=O)[C@@H]1CCCN1C(=O)CCc1nnc(CCc2c[nH]c3ccccc23)o1	none
CNc1oc(-c2ccccc2)nc1S(=O)(=O)c1ccc(C)cc1	none (no result: FBPA Giardia inh)
COc1ccc(CN(Cc2ccncc2)C(=O)CCC(=O)O)cc1	none
COc1cc(O)oc1C=Nc1ccc(Cl)cc1	none
Cc1ccc(/C=C/C(=O)OCC(=O)Nc2cccnc2Cl)o1	none (no result: Sm TGR inh, LmPK inh, FBPA Giardia inh)
CS(=O)(=O)c1ccc(CNC(=O)C2(C(F)(F)F)C/C(=C/CCO)CCCO2)cc1 (stereo unspecified)	none (no result: Sm TGR inh, LmPK inh)
O=C1/C(=C\c2ccncc2)SC(=S)N1C1CCCCC1	RE007 growth inh inconclusive
O=C(O)c1ccccc1Nc1cc(Cl)c2nonc2c1[N+](=O)[O-]	Sm TGR inh 0.45µM
CC(O)CN1C(=O)C(CC(=O)Nc2ccc(Cl)cc2)SC1=Nc1ccccc1 (stereo unspecified)	Sm TGR inh 18µM, RE007 growth inh inconclusive
CCOc1ccc(CC(=O)C2=C(N3CCOCC3)CC(C)(C)CC2=O)cc1OCC	Sm TGR inh 7.9µM
COc1ccc(S(=O)(=O)n2nc(OC(C)=O)cc2N)cc1	Sm TGR inh 25µM
Cc1ccc(/C=C/C(=O)Nc2ccccc2C(N)=O)o1	Sm TGR inh 22µM, Tb PYK inh inconclusive (no result: RE007 growth inh, LmPK inh, FBPA Giardia inh)
CCOc1ccc(NC(=O)N2CCC(CN3CCc4ccccc4C3)CC2)cc1	none (no result: RE007 growth inh, LmPK inh, FBPA Giardia inh)
CCCN(CCC)C1=N/C(=C\c2ccco2)C(=O)N1c1ccccc1	Sm TGR inh 16µM
Cc1oc2ccc(O)c(CN3CCCCC3C)c2c1C(=O)Nc1ccccc1 (stereo unspecified)	none (no result: RE007 growth inh, LmPK inh, FBPA Giardia inh)
COc1ccc(S(=O)(=O)N(CC(=O)NN=C2CCN(C)CC2)c2ccc(C)cc2)cc1OC	none (no result: FBPA Giardia inh)
O=[N+]([O-])c1ccc(CS(=O)(=O)N2CCN(c3ccccc3)CC2)cc1	none
Cc1nn(C(=O)c2cccnc2)c(C)c1Sc1ccc(Br)cc1	none
